PubChem BioAssay AID504815 (NMMLSC, 2011)
Potency and affinity values are given separately. The source made the active and inactive calls.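 Rule for the calls: active = compounds with a tight curve fit, inhibition span over 25% and half-maximal concentration below 10 µM; inactive = the rest.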

Biological target: Beta-adrenergic receptor kinase 1 (Homo sapiens) (UniProt P25098)
Assay: Concentration-response of GRK2 aptamer binding blockers, biochemical bead flow cytometry, cherry pick 2 (AID 504815)
Conditions: biotinylated GRK2 beads, FAM-aptamer displacement; series mostly up to 33 µM

Beta-adrenergic receptor kinase 1 (Homo sapiens), sequence (P25098 whole entry, looked up): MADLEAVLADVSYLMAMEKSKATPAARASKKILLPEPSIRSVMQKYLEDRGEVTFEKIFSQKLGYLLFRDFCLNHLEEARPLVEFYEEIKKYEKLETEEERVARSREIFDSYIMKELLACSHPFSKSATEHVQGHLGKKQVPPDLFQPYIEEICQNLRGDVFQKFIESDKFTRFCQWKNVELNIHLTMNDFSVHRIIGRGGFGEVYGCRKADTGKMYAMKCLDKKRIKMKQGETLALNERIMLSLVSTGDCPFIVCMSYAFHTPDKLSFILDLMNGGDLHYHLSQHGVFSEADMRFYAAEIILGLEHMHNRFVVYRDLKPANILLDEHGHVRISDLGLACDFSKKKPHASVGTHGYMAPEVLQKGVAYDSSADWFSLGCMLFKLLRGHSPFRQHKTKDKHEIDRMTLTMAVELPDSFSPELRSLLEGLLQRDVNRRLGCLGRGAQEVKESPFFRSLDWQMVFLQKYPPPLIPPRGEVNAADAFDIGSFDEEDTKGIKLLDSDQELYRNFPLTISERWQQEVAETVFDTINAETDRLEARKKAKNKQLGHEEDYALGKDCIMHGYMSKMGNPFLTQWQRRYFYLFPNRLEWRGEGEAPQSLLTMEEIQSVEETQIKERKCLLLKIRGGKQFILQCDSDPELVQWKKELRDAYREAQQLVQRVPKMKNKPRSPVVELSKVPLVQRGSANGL

outcome, inactive:
CCc1ccccc1NC(=O)CCS(=O)(=O)c1ccc(Br)cc1
COc1ccc(Cl)cc1NC(=O)CCS(=O)(=O)c1ccc(Br)cc1
O=C(CCS(=O)(=O)c1ccc(Br)cc1)NCc1ccco1
CCOc1ccccc1NC(=O)CCS(=O)(=O)c1ccc(Br)cc1
O=C(CCS(=O)(=O)c1ccc(Br)cc1)NCCc1ccccc1
CCc1ccccc1NC(=O)CCS(=O)(=O)c1ccc(OC)cc1
CCN(CC)c1ccc(NC(=O)CCS(=O)(=O)c2ccc(Br)cc2)c(C)c1
O=C(CCS(=O)(=O)c1ccc(Br)cc1)Nc1ccc(Br)cc1F
O=C(CCS(=O)(=O)c1ccc(Br)cc1)NCc1ccc(F)cc1
COc1ccc(-c2csc3nc(-c4ccc(C)cc4)oc(=O)c23)cc1OC
COc1ccc([N+](=O)[O-])cc1NC(=O)CCS(=O)(=O)c1ccc(Br)cc1
Cc1ccccc1NC(=O)CCS(=O)(=O)c1ccc(Br)cc1
O=C(CCS(=O)(=O)c1ccc(Br)cc1)Nc1cc(F)ccc1F
O=C(CCS(=O)(=O)c1ccc(Br)cc1)NC1CCCC1
O=C(CCS(=O)(=O)c1ccc(Br)cc1)NCCc1ccc(Cl)cc1
COc1ccc(CNC(=O)CCS(=O)(=O)c2ccc(Br)cc2)cc1
O=C(CCS(=O)(=O)c1ccc(Br)cc1)NCc1cccs1
C#CCSc1nc2sc3c(c2c(=O)n1C)CCC3
CCOc1ccc(NC(=O)CCS(=O)(=O)c2ccc(Br)cc2)cc1
COC(=O)c1ccc(NC(=O)CCS(=O)(=O)c2ccc(Br)cc2)cc1
